# Source: PubChem BioAssay (NCATS)
# “And” between values parts separate entries of the source, which are not always exact repeats. Equal values may be shown once. Inconclusive results are not listed. Where a call stands in place of a potency, no number is given. The source holds several records for some structures; these can differ, active in one and inactive in another. The source made the active and inactive calls. The call rests on the fitted dose curve.
# Test: Primary qHTS to identify inhibitors of SARS-CoV-2 cell entry (AID 1645846); further: nearly all actives have a fitted effect of over 45% in size
# Conditions: SARS-CoV-2 pseudovirus cell entry assay, luminescence; activity change, negative = inhibition: at 57.1 µM (top of the series) unless noted; series mostly up to 57.1 µM
# Summary of the method: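 HEK293 cells stably expressing human ACE2, pre-treated 1 h with compound, then infected with MLV particles pseudotyped with Wuhan-Hu-1 spike (C-terminal 19-aa truncation). Luciferase luminescence after 48 h at 37 °C, normalised to spike PP and bald PP.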
# Potency means the concentration at half of the fitted maximal effect.
Structure (SMILES),"activity change, negative = inhibition",outcome,Potency
O=C1[C@H](CC[C@H](O)c2ccc(F)cc2)[C@@H](c2ccc(O)cc2)N1c1ccc(F)cc1,1.63% and -17.2%,,
Cc1cc(C)cc(OCC2CNC(=O)O2)c1 (stereo unspecified),,inactive,
CC(C)[N+](C)(CCOC(=O)C1c2ccccc2Oc2ccccc21)C(C)C,2.34%,,
Cc1ccc(S(=O)(=O)NC(=O)NN2CC3CCCC3C2)cc1 (stereo unspecified),,,inactive
CCN1CCN(C(=O)N[C@@H](C(=O)N[C@@H]2C(=O)N3C(C(=O)O)=C(CSc4nnnn4C)CS[C@H]23)c2ccc(O)cc2)C(=O)C1=O,,,inactive
CC(COc1ccccc1)N(CCCl)Cc1ccccc1 (stereo unspecified),-7.59%,,
C[C@@H](c1ncncc1F)C(O)(Cn1cncn1)c1ccc(F)cc1F (stereo partly specified),-1.38%,,
CCCN(CCC)S(=O)(=O)c1ccc(C(=O)O)cc1,-14.9%,,
CCN(C)C(=O)Oc1cccc([C@H](C)N(C)C)c1,,inactive,
Nc1cc(-c2ccncc2)c[nH]c1=O,,inactive,
COc1cccc2c1C(=O)c1c(O)c3c(c(O)c1C2=O)C[C@@](O)(C(=O)CO)C[C@@H]3O[C@H]1C[C@H](N)[C@H](O)[C@H](C)O1,-93.7%,,
Nc1nnc(-c2cccc(Cl)c2Cl)c(N)n1,,,inactive
CC(N)C12CC3CC(CC(C3)C1)C2 (stereo unspecified),-7.42%,,
c1cnc2cc3c(cc2n1)C1CNCC3C1,-6.05% and -6%,,
CC1=NS(=O)(=O)c2cc(Cl)ccc2N1,,inactive,
COc1c(C)c2c(c(O)c1C/C=C(\C)CCC(=O)OCCN1CCOCC1)C(=O)OC2,-45.8%,,
Nc1[nH]c(=O)ncc1F,-21.9% and -13.2%,,
CC(=O)CCCCn1c(=O)c2c(ncn2C)n(C)c1=O,,inactive,

Structure (SMILES),"activity change, negative = inhibition",outcome,Potency
CN/C(=C\[N+](=O)[O-])NCCSCc1ccc(CN(C)C)o1,,inactive,
CC[C@H](C)C(=O)O[C@H]1C[C@@H](C)C=C2C=C[C@H](C)[C@H](CC[C@@H]3C[C@@H](O)CC(=O)O3)[C@H]21,,,inactive
CC(=O)Oc1ccccc1C(=O)Nc1ncc([N+](=O)[O-])s1,,,5.62 µM (active) and inactive
Nc1nc(N)c2nc(-c3ccccc3)c(N)nc2n1,,inactive,
COc1nc(N)nc2c1ncn2[C@@H]1O[C@H](CO)[C@@H](O)[C@@H]1O,,inactive,
Cc1ccc(S(=O)(=O)NC(=O)NN2CCCCCC2)cc1,2.93%,,
COCCCC/C(=N\OCCN)c1ccc(C(F)(F)F)cc1,2.14%,,
COC(=O)C1=C(C)NC(C)=C(C(=O)OC(C)C)C1c1cccc2nonc12 (stereo unspecified),,inactive,
O=C1OCCN1/N=C/c1ccc([N+](=O)[O-])o1,,inactive,
CCCN(CCC)CCc1cccc2c1CC(=O)N2,,inactive,
Cc1nc(-c2ccc(OCC(C)C)c(C#N)c2)sc1C(=O)O,,,inactive
CO[C@@H](C(=O)N1Cc2[nH]nc(NC(=O)c3ccc(N4CCN(C)CC4)cc3)c2C1)c1ccccc1,-64.7%,,
Clc1ccc2c(c1)C(N1CCNCC1)=Nc1ccccc1O2,-2.85%,,
Fc1ccc([C@@H]2CCNC[C@H]2COc2ccc3c(c2)OCO3)cc1,-4.22%,,
Cc1ccc(-n2nc(C(C)(C)C)cc2NC(=O)Nc2ccc(OCCN3CCOCC3)c3ccccc23)cc1,-13.7%,,
Cc1[nH]c(=O)c(C#N)cc1-c1ccncc1,,,inactive
O=C1N=C(O)CN1/N=C/c1ccc(-c2ccc([N+](=O)[O-])cc2)o1,,inactive,
O=C(O)COCCN1CCN(C(c2ccccc2)c2ccc(Cl)cc2)CC1 (stereo unspecified),-14.4%,,
